PP5 inh: inhibitors of human protein phosphatase 5 (PP5); purified PP5c, OMFP substrate fluorescence; 320,000 tested, 0.18% active; inhibition, % at 6.7 µM; P53041; AID 1987;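 active means inhibition above the campaign's mean inhibition across all tested compounds plus 3 SD, cut at about 9.5% in these data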;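 further: 0% = DMSO only and 100% = 100 µM cantharidin control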
Target sequence (P53041 whole entry, looked up): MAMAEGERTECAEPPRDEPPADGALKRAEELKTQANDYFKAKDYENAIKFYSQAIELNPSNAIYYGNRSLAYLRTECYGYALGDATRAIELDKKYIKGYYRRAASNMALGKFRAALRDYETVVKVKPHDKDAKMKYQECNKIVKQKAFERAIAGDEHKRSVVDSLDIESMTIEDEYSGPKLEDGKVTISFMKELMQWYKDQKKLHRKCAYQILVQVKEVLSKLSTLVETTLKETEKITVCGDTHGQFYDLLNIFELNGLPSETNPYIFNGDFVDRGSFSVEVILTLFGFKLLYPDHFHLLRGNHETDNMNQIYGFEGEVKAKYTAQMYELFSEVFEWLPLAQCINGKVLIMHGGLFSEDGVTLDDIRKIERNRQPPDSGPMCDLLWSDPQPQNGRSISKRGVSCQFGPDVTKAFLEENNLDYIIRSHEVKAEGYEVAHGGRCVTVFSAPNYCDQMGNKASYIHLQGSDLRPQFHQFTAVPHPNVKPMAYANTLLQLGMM
PP1 counter: PP1-alpha (human) inhibition in PP5 counter-screen. P62136. purified PP1alpha, OMFP fluorescence. inhibition, % at 6.7 µM. 320,000 tested, 0.9% active. AID 2235;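 active means inhibition above the mean inhibition of all tested compounds plus 3 SD, computed separately for each screening campaign, cut at about 15% in these data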
H9c2 protect: modulators protecting cardiomyocytes from myocardial damage | protection from H2O2 cell death, % at 20 µM | H9c2 cardiomyocytes, H2O2 injury protection, ATPLite, 2 h | 360,000 tested, 0.63% active;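 active means compounds giving at least 50% protection of heart cells from peroxide-induced death in the single-dose screen, raw or plate-pattern-corrected value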;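 further: 0% = DMSO wells with peroxide and 100% = DMSO wells without peroxide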
ATG4B inh: ATG4B (human) cysteine protease inhibition. Q9Y4P1. ATG4B cleavage of LC3-PLA2, NBD-HPC fluorescence, 1 h. inhibition, % at 8.33 µM. 340,000 tested, 0.51% active; in the data active means inhibition above about 40%
The depositor's hits bear a star. An excerpt weighted towards active compounds, which were near 1.9% of everything screened.

`COc1ccc(OCC(O)Cn2c(Br)nc3c2c(=O)[nH]c(=O)n3C)cc1` (centres undefined) gave PP5 inh 3.7, PP1 counter 1.0, H9c2 protect 53.6* and ATG4B inh -8.8.
`O=C(Cc1ccc(Br)cc1)Nc1ccc(S(=O)(=O)Nc2ncccn2)cc1` gave PP5 inh 0.0, PP1 counter -2.0, H9c2 protect -2.9 and ATG4B inh -0.8.
`CCn1ncc2c1C(=O)NC1c3ccccc3C(=O)N21` (centres undefined) gave PP5 inh -1.8, PP1 counter -1.4, H9c2 protect 59.1* and ATG4B inh 0.3.
Cn1cc(C(=O)c2ccc(Cl)cc2Cl)cc1C(=O)N/N=C(\N)COc1ccc(Cl)cc1Cl was read as PP5 inh 2.1, PP1 counter 8.1, H9c2 protect 85.8* and ATG4B inh -1.1.
COc1ccc2c(c1OC)c(=O)n1c3ccc(OC(C)C(=O)NCCN4CCOCC4)cc3c3ccnc2c31 (centres undefined) was read as PP5 inh 3.6, PP1 counter 0.7, H9c2 protect 52.8* and ATG4B inh -26.3.
For Cc1cc(C)c2nc(NNC(=O)c3cc(-c4cccs4)nc4ccccc34)sc2c1 the results were PP5 inh 2.6, PP1 counter 5.6, H9c2 protect 56.2* and ATG4B inh -3.9.
Cc1cc(C)cc(N(CCC#N)C(=O)COC(=O)Cn2[nH]c(=O)c3ccccc3c2=O)c1 was read as H9c2 protect 77.0* and ATG4B inh -9.5.
Screening CCOc1ccc(N(C)S(=O)(=O)c2ccc(C)c(C(=O)Nc3nnc(C4CC4)s3)c2)cc1 returned PP5 inh 0.2, PP1 counter -0.7, H9c2 protect -12.5 and ATG4B inh -5.6.
For CN(CC(=O)Nc1ccc(Cl)c(C(F)(F)F)c1)C(=O)c1ccc2c(c1)NC(=O)CS2 the results were PP5 inh 7.6, PP1 counter 1.3, H9c2 protect -15.3 and ATG4B inh -14.7.
Screening Cc1cccc(Nc2nc3c(c(=O)n(C)c(=O)n3C)n2Cc2ccccc2)c1 returned H9c2 protect 2.6 and ATG4B inh -0.5.
`c1ccc(CN2CCN(CCCNc3ccc4nnc(-c5ccccc5)n4n3)CC2)cc1` gave PP5 inh -0.4, PP1 counter 0.5, H9c2 protect 79.0* and ATG4B inh -21.8.
Screening Cn1c(=O)c2c(nc(Br)n2Cc2ccc3ccccc3c2)n(C)c1=O returned PP5 inh 0.8, PP1 counter -0.5, H9c2 protect 87.0* and ATG4B inh -9.0.
COc1cc2c(C#CCCCO)c(-c3ccsc3)oc(=O)c2cc1OC was read as H9c2 protect 68.5* and ATG4B inh -25.5.
O=C1CS(=O)(=O)c2ccccc2N1 was read as PP5 inh 1.1, PP1 counter -1.0, H9c2 protect 1.8 and ATG4B inh 2.1.
CCc1nnc(N/N=C/c2cc(Br)c(O)cc2O)n1N was read as PP5 inh 2.8, PP1 counter -4.6, H9c2 protect -4.8 and ATG4B inh 2.8.
`CCOC(=O)c1c(/N=C/C2=C(O)CCCC2=O)sc2c1CCCC2` gave PP5 inh 1.0, PP1 counter 1.1, H9c2 protect 8.2 and ATG4B inh 25.7.
CCCCn1c(N)c(N(Cc2ccccc2OC)C(=O)CCC(C)C)c(=O)[nH]c1=O was read as PP5 inh 1.1, PP1 counter -2.1, H9c2 protect 5.4 and ATG4B inh -3.0.
For Cc1nn(-c2ccccc2)c(C)c1/C=N/NC(=O)CSc1nnc(SCc2ccc(Cl)cc2)s1 the results were PP5 inh 3.0, PP1 counter 16.8*, H9c2 protect -6.1 and ATG4B inh -13.1.
For CNC[C@H](CC1CCCCC1)NC[C@H](Cc1ccccc1)NCCC12CC3CC(CC(C3)C1)C2 the results were PP5 inh 7.1, PP1 counter 20.6*, H9c2 protect -10.7 and ATG4B inh 15.8.
Screening CC(=O)c1cccc(Nc2cc(C)nc3c(C)cc(C)cc23)c1 returned PP5 inh -0.7, PP1 counter -3.0, H9c2 protect 2.3 and ATG4B inh -14.3.
Screening COc1ccc(-c2oc(=O)c3cc(OC)c(OC)cc3c2C#CCCCO)cc1 returned H9c2 protect 38.7 and ATG4B inh -19.6.
Cc1nc(-c2ccccn2)nc(SCC(=O)c2ccccc2)c1Cl was read as PP5 inh 1.6, PP1 counter 15.3*, H9c2 protect 5.3 and ATG4B inh -6.4.
